Assay results reported in PubChem BioAssay (NCI).
Compounds without any hit were thinned out: in the full panel of roughly 83,000, 20% have a hit.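 Method: cells in 96-well plates; compound added at one concentration; 48 h incubation; percent growth measured; values under 10 scored active.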 The source made the active and inactive calls.

System: U251 CNS
Assay: NCI-60 one-dose screen, 48 h (100 = growth as untreated, 0 = no growth, -100 = all killed)
Conditions: 10 µM unless noted
Procedure: Growth inhibition of the U251 human tumor cell line is measured as a screen for anti-cancer activity. Cells are grown in 96 well plates and exposed to the test compound for 48 hours. Compounds are tested at a single concentration, which is 10^-5 M for most compounds. The reported endpoint is percent growth (GI% or GIPRCNT), where numbers from 0 - 100% represent growth inhibition, and numbers from -100% - 0 represent cell death. For example, a value of 40 represents 60% growth inhibition. A value of 0 means no net growth occurred over the course of the experiment. A value of -40 indicates 40% of cells at the beginning of the experiment died by the end of the experiment. A value of -100 means all cells are dead at the end of the experiment.
NCI-60 Human Tumor Cell Lines Screen was performed using the standard one-dose NCI protocol, which is described in more detail at https://dtp.cancer.gov/discovery_development/nci-60/default.htm.
Compounds with GIPRCNT values below 10 were considered active. Activity score was based on GIPRCNT using the following formula: […]
Score is 0 for GIPRCNT values of 100 or above, 50 for GIPRCNT values of 0, and 100 for GIPRCNT values of -100.

Compound	growth
O=C1NC(=Nc2ccc(O)cc2)S/C1=C\c1cccs1	25.2% (inactive)
O=C1/C(=C/c2ccc(C(F)(F)F)cc2)COc2ccc(O)cc21	52.3% (inactive)
O=C(CCC(=O)c1nc2ncccc2[nH]1)NN1C(=O)CSC1c1ccc(Cl)cc1 (stereo not given)	95.2% (inactive)
COc1ccc(-c2nnc(SCC(=O)Nc3ccc(/C(C)=N\O)cc3)n2-c2ccccc2)cc1OC	34.4% (inactive)
NC(=O)OCCn1cc(-c2nc(-c3c[nH]c4ncccc34)cs2)c2ccccc21	20% (inactive)
CC1(C)OC(=O)C(=Cc2cccc(Br)c2)C(=O)O1	92.9% (inactive)
CC1CN=C(c2cccc(-c3ccc(-c4ccccc4)o3)c2)N1 (stereo not given)	-24.3% (active)
CCCCCCCCCCCCCCCCCCOc1ccccc1CC(=O)NCC[N+]1(C)CCOCC1	10.1% (inactive)
N#Cc1c(Nc2ccc(F)cc2)n[nH]c1-c1cccs1	102% (inactive)
COC(=O)C1=Nc2ccc(F)cc2/C1=C\c1sc(Nc2ccc(O)cc2)nc1O	46.4% (inactive)
Cc1ccc(C)n1/C=C/n1c(C)ccc1C	109% (inactive)
CCCCSCC(=O)c1ccccc1	97.3% (inactive)
Cn1c(=O)c2c(c3ccccc31)OC(N)=C(C#N)C21C(=O)c2ccccc2C1=O	101% (inactive)
CCC/C(=N\NC(N)=O)C(OC)OC	92.3% (inactive)
O=c1[nH]cnc2c1C(c1ccc(Br)cc1)c1sc3c(F)cccc3c1O2 (stereo not given)	95.9% (inactive)
COc1cc(/C=C/c2cc(/C=C/c3ccc(O)c(OC)c3)n(C(=O)Nc3ccc(F)cc3)n2)ccc1O	13.4% (inactive)
Cn1cc(-c2csc(-c3cn(C)c4ccc(Br)cc34)n2)c2cnccc21	-80.4% (active)
CCN(CC)c1ccc(/C=N/NC(=O)c2ccc(Nc3ccnc(C(F)(F)F)c3)cc2)c(O)c1	14% (inactive)
CCOC(=O)c1c(NC(=O)c2ccc(C(C)(C)C)cc2)sc2cc(O)ccc12	96.9% (inactive)
C=C1C(=O)O[C@H]2[C@H]1CC/C(COC(=O)NCc1ccc(Cn3c(=O)sn(-c4ccc(OC)cc4)c3=O)cc1)=C\CC[C@@]1(C)O[C@@H]21	77.7% (inactive)

Compound	growth
C=CCCC(=O)N1C=CC(=O)[C@H](O)[C@@H]1/C=C/c1ccccc1	33% [100 µM] (inactive)
Cc1ccc(C(=O)c2ccc(CC(=O)N/N=C/c3ccc(O)cc3O)n2C)cc1	37.6% (inactive)
O=C(O)c1cn(C2CC2)c2cc(N3CCN(C(=O)N/N=C/c4ccccc4)CC3)c(F)cc2c1=O	101% (inactive)
Cn1c(/C=C/[N+](=O)[O-])cc2ccccc21	-72.1% (active)
CCc1cccc(Sc2cc(C(=O)N3Cc4ccc(OCCN(C)C)cc4C3)ccc2O)c1	54.9% (inactive)
COc1ccc(C/C(C)=C(\c2ccc(O)cc2)c2ccc(OCCN3CCCC3)cc2)cc1	106% (inactive)
COCC[C@H]1CCC/C=C/[C@@H]2C[C@H](O)C[C@H]2[C@H](O)/C=C/C(=O)O1	15.5% (inactive)
c1ccc(CNc2ccc3nc(CCC4CCCCC4)[nH]c3c2)cc1	63.6% (inactive)
COc1cc2c(/C=C3\C(=O)Nc4ccccc43)c(C(=O)O)[nH]c2cc1C	96.4% (inactive)
COc1cc(-c2nc3occn3c2-c2ccnc(NCCCNS(=O)(=O)c3ccccc3)n2)ccc1F	73.4% (inactive)
Cc1ccc(-c2cc(C(=O)N3N=C(c4ccc(N)cc4)CC3c3ccc(Cl)cc3)c3ccccc3n2)cc1 (stereo not given)	22.5% (inactive)
C/C(C=O)=C\c1ccc2c(c1)OCO2	107% (inactive)
COc1ccc(-c2cc(-c3cc(OC)c(OC)c(OC)c3)c(C#N)c(=O)n2CCCCCC(=O)NO)cc1	81.9% (inactive)
N#CC(C#N)N=Nc1ccc(Cl)cc1Cl	106% (inactive)
CC12CCC(/C(=C/NNc3ccc([N+](=O)[O-])cc3[N+](=O)[O-])C1=O)C2(C)C (stereo not given)	58.4% (inactive)
C#CCn1cnc2c(Nc3cccc(NC(=O)CCl)c3)ncnc21	19.1% (inactive)
COC(=O)Cc1nc(C#N)c(N(C)C)o1	98.8% (inactive)
Nc1n[nH]c2ccc([C@@H]3Nc4cc5[nH]ncc5cc4[C@H]4C5CCC(C5)[C@@H]34)cc12 (stereo not given in full)	19% (inactive)
C=NNc1ccccc1	88.1% (inactive)
COc1cc2cc(Oc3ccc(NC(=O)Nc4ccccc4)cc3)c(C)nc2cc1OCCN1CCCCC1	21.5% (inactive)
